The record followed here is PubChem BioAssay (Tox21).

The target of test [1] is Peroxisome proliferator-activated receptor delta (Homo sapiens) (UniProt Q03181). Nature of the test: qHTS assay to identify small molecule agonists of the peroxisome proliferator-activated receptor delta (PPARd) signaling pathway (AID 743212; calls by dose curve). In a few lines: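 Beta-lactamase reporter readout: a ratiometric FRET signal from the LiveBLAzer substrate after 2 h at room temperature. Compound exposure at 37 °C in PPARδ-bla HEK293H cells driven by an upstream activator sequence.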
On the technique in general: qHTS replaces the single test concentration by a dilution series.

Test [2] is described as follows: qHTS assay to identify small molecule agonists of the farnesoid-X-receptor (FXR) signaling pathway - cell viability counter screen (AID 743218). Also: nearly all actives have a fitted effect of over 45% in size. Also: potency is read from the fitted curve at half-maximal effect. In a few lines:
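Viability of FXR-bla HEK 293T cells is measured by ATP-based CellTiter-Glo luminescence following 16 h compound treatment at 37 C and a prior 2 h room-temperature beta-lactamase substrate step.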

In test [3] the target is Bile acid receptor (Homo sapiens) (UniProt Q96RI1). Nature of the test: qHTS assay to identify small molecule agonists of the farnesoid-X-receptor (FXR) signaling pathway (AID 743220; active = well fitted activation curve with a large enough effect in the signal ratio in the repeat runs, not every such curve was filed as active; the % refers to the signal ratio). Summed up:
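FXR-UAS-bla HEK 293T cells carrying a UAS-driven beta-lactamase reporter were plated for 5 h at 37C/5% CO2, then exposed to DMSO-dissolved Tox21 10K compounds for 16 h at 37C. A LiveBLAzer B/G FRET substrate was loaded for 2 h at room temperature before fluorescence reading.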

Test [4] is described as follows: qHTS assay to identify small molecule antagonists of the farnesoid-X-receptor (FXR) signaling pathway - cell viability counter screen (AID 743221; active = well fitted cell-killing curve with a large enough effect in the repeat runs, not every such curve was filed as active; also: nearly all actives have a fitted effect of over 50% in size). In a few lines:
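FXR-UAS-bla HEK 293T cells were treated with test compounds plus chenodeoxycholic acid (50 uM final) for 16 h at 37 C. Cell viability in the same wells was then read as CellTiter-Glo luminescence after 30 min at room temperature.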

Test [5] can be described thus: qHTS assay to identify small molecule antagonists of the vitamin D receptor (VDR) signaling pathway - cell viability counter screen (AID 743225). Also: nearly all actives have a fitted effect of over 50% in size. Also: potency is read from the fitted curve at half-maximal effect. In a few lines: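 VDR-bla HEK 293T cells, 4 h pre-incubation at 37C, then compound plus 1-alpha,25-dihydroxyvitamin D3 (3 nM final) for 16 h. After the beta-lactamase FRET read, CellTiter-Glo was added to the same wells; luminescence after 30 min at room temperature.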

Test [6] can be described thus: qHTS assay to identify small molecule agonists of the NFkB signaling pathway - cell viability counter screen (AID 1159515; calls by dose curve; also: nearly all actives have a fitted effect of over 55% in size; also: potency is read from the fitted curve at half-maximal effect). In a few lines:
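Parallel cytotoxicity counter screen in ME-180 cells carrying an NFkB-response-element beta-lactamase reporter, 2,000 cells/well. Compound exposure lasted 5 hr at 37 C, 5% CO2. Cell viability was quantified by CellTiter-Glo luminescence.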

Test [7] in a line: qHTS assay to identify small molecule agonists of the endoplasmic reticulum stress response signaling pathway - cell viability counter screen (AID 1159517; calls by dose curve; also: nearly all actives have a fitted effect of over 50% in size; also: potency is read from the fitted curve at half-maximal effect). In a few lines:
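ESRE-bla HeLa cells (1,500/well) were plated overnight at 37 C and exposed to compounds for 5 hr. After the 2 hr beta-lactamase substrate read, CellTiter-Glo went into the same wells, and luminescence was read after 30 min at room temperature.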

Test [8] in a line: qHTS assay to identify small molecule antagonists of the retinoid-related orphan receptor gamma (ROR-gamma) signaling pathway - cell viability counter screen (AID 1159520). Also: nearly all actives have a fitted effect of over 50% in size. Also: potency is read from the fitted curve at half-maximal effect. In a few lines:
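Cytotoxicity was read from cellular ATP (CellTiter-Glo luminescence) after 16 hr at 37 C with 1 uM doxycycline induction. The inducer was added 2 hr after compound transfer to Tet-on ROR gamma CHO cells.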

For test [9], the target named is Nuclear receptor ROR-gamma (Homo sapiens) (UniProt P51449). The experiment in a line: qHTS assay to identify small molecule antagonists of the retinoid-related orphan receptor gamma (ROR-gamma) signaling pathway (AID 1159521; also: nearly all actives have a fitted effect of over 50% in size; also: potency is read from the fitted curve at half-maximal effect). In a few lines: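 Tet-on RORγ CHO cells carrying a ROR response element–luciferase reporter were pretreated with compounds for 2 h, then induced with 1 uM (final) doxycycline hyclate for 16 h at 37 C. Antagonism was read as decreased ONE-Glo luminescence.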

The nature of test [10]: qHTS assay to identify small molecule agonists of the AP-1 signaling pathway - cell viability counter screen (AID 1159525; calls by dose curve; also: nearly all actives have a fitted effect of over 55% in size; also: potency is read from the fitted curve at half-maximal effect). Summed up: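 Intracellular ATP by Cell Titer Glo luminescence (30 min, RT) in the same ME-180 AP-1-bla wells after the 5 h compound exposure at 37 °C. Normalised to tetra n-octyl ammonium bromide and DMSO controls.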
A short description of test [11]: qHTS assay to identify small molecule agonists of the AP-1 signaling pathway (AID 1159526; calls by dose curve).
Test [12] concerns the target Retinoic acid receptor RXR-alpha (Homo sapiens) (UniProt P19793). Nature of the test: qHTS assay to identify small molecule agonists of the RXR signaling pathway (AID 1159527; calls by dose curve; also: nearly all actives have a fitted effect of over 35% in size). In a few lines:
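GeneBLAzer RXR-alpha-UAS-bla HEK 293T cells in medium with 2% charcoal-stripped FBS, pre-incubated 5 hr at 37 C, then exposed to compounds 16 hr. Beta-lactamase reporter read by FRET substrate, 2 hr room temperature, 460/530 nm emission.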

Test [13] can be described thus: qHTS assay to identify small molecule agonists of the peroxisome proliferator-activated receptor delta (PPARd) signaling pathway - cell viability counter screen (AID 743211). Also: nearly all actives have a fitted effect of over 55% in size. In a few lines: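 PPARd-bla HEK293H cells (UAS-beta-lactamase reporter) were treated with compounds for 17 h at 37 C. Viability was then read in the same wells by CellTiter-Glo luminescence after 30 min at room temperature.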

The nature of test [14]: qHTS assay to identify small molecule antagonists of the peroxisome proliferator-activated receptor delta (PPARd) signaling pathway - cell viability counter screen (AID 743213). Also: nearly all actives have a fitted effect of over 50% in size. Also: potency is read from the fitted curve at half-maximal effect. In a few lines:
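Agonist-stimulated (L165041, 300 nM final) HEK293H PPARd UAS-bla cells are exposed to compounds for 17 h at 37 C, and ATP-based luminescence (CellTiter-Glo) from the same wells reports cytotoxicity.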

In test [15] the target is Peroxisome proliferator-activated receptor delta (Homo sapiens) (UniProt Q03181). The experiment in a line: qHTS assay to identify small molecule antagonists of the peroxisome proliferator-activated receptor delta (PPARd) signaling pathway (AID 743215; active = well fitted inhibition curve with a large enough effect in the signal ratio in the repeat runs, not every such curve was filed as active; the % refers to the signal ratio; also: series mostly up to about 62 µM). Summed up: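 Plated HEK293H PPARd-bla cells rested 5 h at 37 C and 5% CO2. Compound, then agonist L165041 at 300 nM final, was added; 17 h at 37 C followed. Substrate loading, 2 h room temperature, fluorescence measured.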

Test [16] addresses Vitamin D3 receptor (Homo sapiens) (UniProt P11473). Nature of the test: qHTS assay to identify small molecule agonists of the vitamin D receptor (VDR) signaling pathway (AID 743222; calls by dose curve). Summed up: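 Fluorescence from cleaved LiveBLAzer B/G FRET substrate served as readout. VDR-bla cells had been treated 16 h at 37C with test compounds in DMSO, following a 4 h settling period, and substrate was loaded for 2 h at RT.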

The target is the same in test [17]. The experiment in a line: qHTS assay to identify small molecule antagonists of the vitamin D receptor (VDR) signaling pathway (AID 743223; active = well fitted inhibition curve with a large enough effect in the signal ratio in the repeat runs, not every such curve was filed as active; the % refers to the signal ratio; also: potency is read from the fitted curve at half-maximal effect). Summed up: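 VDR-bla cells were plated, incubated 4 h at 37C, then given compound and 1alpha,25-dihydroxyvitamin D3 (3 nM final). After 16 h at 37C, LiveBLAzer B/G FRET substrate was added for 2 h at room temperature and fluorescence read.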

Test [18] is described as follows: qHTS assay to identify small molecule agonists of the vitamin D receptor (VDR) signaling pathway - cell viability counter screen (AID 743224). Also: nearly all actives have a fitted effect of over 50% in size. Also: potency is read from the fitted curve at half-maximal effect. In a few lines:
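Compounds were pin-transferred onto VDR-bla cells plated 4 h earlier; following 16 h incubation at 37C, cell viability was quantified by CellTiter-Glo luminescence after 30 min at room temperature.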

The target of test [19] is Bile acid receptor (Homo sapiens) (UniProt Q96RI1). The experiment in a line: qHTS assay to identify small molecule antagonists of the farnesoid-X-receptor (FXR) signaling pathway (AID 743217; active = well fitted inhibition curve with a large enough effect in the signal ratio in the repeat runs, not every such curve was filed as active; the % refers to the signal ratio). In a few lines:
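Screen of the Tox21 10K library in quantitative HTS format using FXR-UAS-bla HEK 293T reporter cells. Agonist chenodeoxycholic acid, 50 uM final, added with compounds; 16 h incubation at 37 °C; beta-lactamase FRET fluorescence measured.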

Several values for one entry are separate records, joined by “and”; a condition that tells them apart may be missing. Identical values can stand only once. Inconclusive results are not listed. Activity calls are given as the source filed them. Unless noted, calls follow the shape of the dose curve; as a rule, active = well fitted curve in the direction sought with a large enough effect in the repeat runs; inconclusive = weak or mixed curves; inactive = no such curve, though single readings can be large; an effect the other way counts as inactive or inconclusive.

Sequence of Peroxisome proliferator-activated receptor delta (Homo sapiens) (Q03181 whole entry, looked up): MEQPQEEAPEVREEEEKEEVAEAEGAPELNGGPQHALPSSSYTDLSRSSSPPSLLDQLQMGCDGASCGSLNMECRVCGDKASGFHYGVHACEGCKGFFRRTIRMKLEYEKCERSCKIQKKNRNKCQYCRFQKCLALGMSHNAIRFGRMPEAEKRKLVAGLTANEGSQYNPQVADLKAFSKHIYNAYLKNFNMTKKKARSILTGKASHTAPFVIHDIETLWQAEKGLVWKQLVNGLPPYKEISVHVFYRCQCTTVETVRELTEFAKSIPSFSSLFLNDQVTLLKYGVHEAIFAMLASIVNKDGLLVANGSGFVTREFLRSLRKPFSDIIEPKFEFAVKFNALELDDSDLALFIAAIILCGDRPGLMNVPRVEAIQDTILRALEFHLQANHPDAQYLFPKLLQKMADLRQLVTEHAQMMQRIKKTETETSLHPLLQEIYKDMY
Sequence of Bile acid receptor (Homo sapiens) (Q96RI1 whole entry, looked up): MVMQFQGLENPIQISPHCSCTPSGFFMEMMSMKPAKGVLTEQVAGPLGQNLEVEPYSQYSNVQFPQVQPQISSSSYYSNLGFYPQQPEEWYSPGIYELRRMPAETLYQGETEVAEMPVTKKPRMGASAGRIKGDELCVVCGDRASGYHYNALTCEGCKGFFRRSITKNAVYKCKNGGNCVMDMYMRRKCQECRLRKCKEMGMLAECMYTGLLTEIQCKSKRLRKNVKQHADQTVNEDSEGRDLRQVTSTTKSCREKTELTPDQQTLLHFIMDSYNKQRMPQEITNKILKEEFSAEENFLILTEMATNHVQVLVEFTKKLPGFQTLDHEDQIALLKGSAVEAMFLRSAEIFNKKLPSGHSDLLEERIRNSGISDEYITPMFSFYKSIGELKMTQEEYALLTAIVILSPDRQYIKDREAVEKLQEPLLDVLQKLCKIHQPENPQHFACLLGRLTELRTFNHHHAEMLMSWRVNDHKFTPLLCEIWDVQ
Sequence of Retinoic acid receptor RXR-alpha (Homo sapiens) (P19793 whole entry, looked up): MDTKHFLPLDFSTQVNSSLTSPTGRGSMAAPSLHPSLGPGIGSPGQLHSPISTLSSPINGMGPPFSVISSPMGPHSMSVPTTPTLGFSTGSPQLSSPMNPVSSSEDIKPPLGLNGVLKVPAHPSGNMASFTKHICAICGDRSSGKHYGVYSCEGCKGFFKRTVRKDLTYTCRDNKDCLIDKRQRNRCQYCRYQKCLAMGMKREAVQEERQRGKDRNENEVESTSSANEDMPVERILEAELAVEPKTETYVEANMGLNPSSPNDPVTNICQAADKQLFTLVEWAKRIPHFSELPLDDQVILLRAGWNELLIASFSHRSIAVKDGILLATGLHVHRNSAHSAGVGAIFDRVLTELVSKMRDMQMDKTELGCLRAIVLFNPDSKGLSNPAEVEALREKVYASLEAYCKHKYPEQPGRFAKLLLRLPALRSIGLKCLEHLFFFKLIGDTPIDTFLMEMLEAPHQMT
Sequence of Vitamin D3 receptor (Homo sapiens) (P11473 whole entry, looked up): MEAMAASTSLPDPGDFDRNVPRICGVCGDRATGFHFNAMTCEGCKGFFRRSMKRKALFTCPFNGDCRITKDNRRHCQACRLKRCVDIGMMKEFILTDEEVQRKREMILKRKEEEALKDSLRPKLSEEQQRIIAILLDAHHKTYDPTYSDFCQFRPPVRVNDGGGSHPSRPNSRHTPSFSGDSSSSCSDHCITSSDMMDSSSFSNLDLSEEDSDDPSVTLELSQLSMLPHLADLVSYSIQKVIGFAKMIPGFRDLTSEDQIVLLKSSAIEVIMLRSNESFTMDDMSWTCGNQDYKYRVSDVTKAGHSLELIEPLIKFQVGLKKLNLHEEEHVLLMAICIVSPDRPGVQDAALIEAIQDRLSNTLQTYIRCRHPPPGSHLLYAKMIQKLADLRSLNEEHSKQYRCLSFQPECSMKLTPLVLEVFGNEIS

For the compound `O=c1c(O)c(-c2ccc(O)cc2O)oc2cc(O)cc(O)c12`, the Potency result in [1], in [2], in test [3], in [4], in test [5] and in test [6] was “inactive” throughout. The Potency result in test [7], in test [8], in [9], in test [10], in test [11] and in [12] was “inactive” in each case.
Regarding `OC/C=C/CO`, the Potency result in test [13], in test [1], in test [14], in [15], in test [16] and in [17] was “inactive” each time. For the same compound, the Potency entry in test [18], in test [5], in test [6], in test [7], in test [8] and in test [9] was “inactive” each time. Besides, the Potency entry in test [10], in test [11] and in test [12] was “inactive” throughout.
`CCCCC(CC)CN1CN(CC(CC)CCCC)CC(C)(N)C1` (stereo not given): the Potency entry in [13], in test [15], in test [19], in test [2], in test [3] and in test [17] was “inactive” in each case. For the same compound, the Potency entry in test [5], in test [9], in test [10] and in test [11] was “inactive” each time. In addition, the Potency in [18] was 29.8 µM (active); in [6], 26.8 µM (active); in test [7] it was 21.3 µM (active); in test [8], 26.6 µM (active).
On to `Nc1nc(N)nc(-c2cc(Cl)ccc2Cl)n1`, for which the Potency result in test [13], in test [1], in test [14], in [15], in [19] and in test [2] was “inactive” each time. Also, the Potency entry in test [3], in test [4], in [18], in test [6], in [7] and in test [8] was “inactive” throughout. Moreover, the Potency entry in [9], in test [10], in [11] and in [12] was “inactive” throughout.
As to `O=C1OC2(c3ccc(O)cc3Oc3cc(O)ccc32)c2ccc(N=C=S)cc21`, the Potency result in test [13], in test [15], in test [2], in test [3], in test [4] and in [18] was “inactive” in each case. In addition, the Potency entry in [5], in [6], in [7], in test [8], in [9] and in test [10] was “inactive” throughout. Further, the Potency result in test [11] was “inactive”.
Regarding `OC1CCC(C2CCCCC2)CC1` (stereo not given), the Potency entry in [1], in [15], in test [19], in [2], in test [3] and in [4] was “inactive” each time. The Potency entry in test [17], in [5], in [6], in test [7], in test [8] and in [9] was “inactive” in each case. The Potency result in test [10], in test [11] and in test [12] was “inactive” in each case.
For `CCCCCCCCCCCCCC[N+](C)(C)Cc1ccccc1`, the Potency in test [14] was 22.2 µM (active) and 10.6 µM (active); in test [2], 23.7 µM (active); in test [17] it was 44.3 µM (active); in test [18], 24.9 µM (active); in [5], 24.9 µM (active) and 16.9 µM (active); in test [6], 49.7 µM (active). Moreover, the Potency in test [7] was 17.7 µM (active) and 23.9 µM (active); in [8], 69.6 µM (active); in test [9], 24.7 µM (active) and 26.6 µM (active) and 20 mM (active); in [10], 23.9 µM (active). Further, the Potency result in [19], in [3] and in test [16] was “inactive” throughout.
Take `CCn1c2ccccc2c2cc([N+](=O)[O-])ccc21`: the Potency result in test [13], in test [14], in test [19], in test [2], in [4] and in test [18] was “inactive” throughout. Besides, the Potency result in test [6], in test [7], in test [8], in [9], in [10] and in test [11] was “inactive” in each case.
